Of roughly 7,900 targets only a part is listed; those with a hit were picked by preference. About 0.6% of all pairs of compound and target were hits.
target: ZNF277 (UniProt Q9NRM2); test: log2 fold change, soluble protein after heating vs DMSO (PISA); higher = thermal stabilisation; K562 cells, 10 uM, 30 min; active = over 0.2 and 3.5 SD of the protein, either way, in both replicates (recomputed)
Summary of the method: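 For each measurement, 10 μM compound was applied for 30 min to K562 cells at 2×10^6 cells/mL. Aliquots were heated for 3 min across 48°C-58°C, pooled, and extracted in PBS with 0.5% NP-40 at 4°C; the supernatant after 21,000xg for 90 min was soluble protein. This was quantified by TMTpro 16plex LC-MS/MS with channel sums equalised, and thermal stability was reported relative to control samples from duplicates, on a log2 fold-change scale.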

ZNF277, sequence (Q9NRM2 whole entry, looked up): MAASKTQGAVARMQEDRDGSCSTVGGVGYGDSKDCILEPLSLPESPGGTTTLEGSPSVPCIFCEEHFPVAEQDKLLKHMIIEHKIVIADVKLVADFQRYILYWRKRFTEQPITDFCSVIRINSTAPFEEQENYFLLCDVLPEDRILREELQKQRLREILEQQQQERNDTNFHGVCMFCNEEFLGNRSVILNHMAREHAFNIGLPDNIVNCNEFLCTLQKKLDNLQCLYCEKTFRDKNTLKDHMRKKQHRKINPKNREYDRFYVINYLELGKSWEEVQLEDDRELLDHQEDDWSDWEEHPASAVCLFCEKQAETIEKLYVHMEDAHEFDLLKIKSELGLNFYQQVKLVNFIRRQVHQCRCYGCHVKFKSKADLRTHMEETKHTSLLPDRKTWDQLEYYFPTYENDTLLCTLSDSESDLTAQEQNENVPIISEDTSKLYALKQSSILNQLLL

log2 fold change, inactive:
Cc1ccc(NC(=O)c2ccc(CN3CC[C@H](N(C)C)C3)c(C(F)(F)F)c2)cc1Nc1nccc(-c2cncnc2)n1 [bafetinib] 0.246
CNC(=O)c1ccc(Nc2ncc(C(F)(F)F)c(NCc3nccnc3N(C)S(C)(=O)=O)n2)cc1 [defactinib] 0.161
CCCS(=O)(=O)Nc1ccc(F)c(C(=O)c2c[nH]c3ncc(Cl)cc23)c1F 0.028
Cc1ccc(NC(=O)c2cccc(N(C)C)c2)cc1NC(=O)c1ccc(O)cc1 -0.097
CCN(CCCOc1ccc2c(Nc3cc(CC(=O)Nc4cccc(F)c4)[nH]n3)ncnc2c1)CCOP(=O)(O)O [barasertib] 0.026
Cc1ccc2c(=O)c3ccccc3n(CCCN)c2c1C -0.126
COC(=O)[C@H](CCSC)NC(=O)c1ccc(NC[C@@H](N)CS)cc1-c1ccccc1 -0.047
CCCS(=O)(=O)Nc1ccc(F)c(C(=O)c2c[nH]c3ncc(-c4ccc(Cl)cc4)cc23)c1F [vemurafenib] 0.063
O=C1NC(=O)/C(=C\c2ccc3nccnc3c2)S1 -0.108
CC(C)c1cnn2c(NCc3ccccc3)cc(NCCCCCCN)nc12 -0.3
Cn1cncc1[C@@](N)(c1ccc(Cl)cc1)c1ccc2c(c1)c(-c1cccc(Cl)c1)cc(=O)n2C [tipifarnib] 0.044
Cc1ccc(Sc2cncc3sc(C(N)=O)cc23)cc1 -0.032
CNC(=O)c1ccccc1Nc1nc(Nc2ccc(N3CCOCC3)cc2OC)ncc1Cl 0.009
CN(CCOc1ccc(C[C@@H]2SC(=O)NC2=O)cc1)c1ccccn1 (racemic) [rosiglitazone] 0.011
Cn1cc(-c2ccc3nnc(C(F)(F)c4ccc5ncccc5c4)n3n2)cn1 -0.064
CC(C)(C)Cn1c(N)nc2ccc(-c3[nH]c(C(C)(C)C)nc3-c3ccc(F)cc3)nc21 [ralimetinib] 0.116
Cc1ccc(C(=O)N(CCCN)[C@@H](c2nc3cc(Cl)ccc3c(=O)n2Cc2ccccc2)C(C)C)cc1 [ispinesib] -0.27
CC[C@@H]1C(=O)N(C)c2cnc(Nc3ccc(C(=O)N[C@H]4CC[C@H](N5CCN(CC6CC6)CC5)CC4)cc3OC)nc2N1C(C)C [volasertib] -0.017
CS(=O)(=O)CCNCc1ccc(-c2ccc3ncnc(Nc4ccc(OCc5cccc(F)c5)c(Cl)c4)c3c2)o1 [lapatinib] 0
C#Cc1cccc(Nc2ncnc3cc(OCCOC)c(OCCOC)cc23)c1 [erlotinib] 0.097
CCn1c(C(=O)N(C2CC2)C2CC2)cc2c3c(ncn3C)c(Nc3cc(C)n(C)n3)nc21 -0.188
NC(=O)c1ccc2nc(-c3ccc(Oc4ccc(Cl)cc4)cc3)[nH]c2c1 -0.104
CC(C)C[C@@H](C=O)NC(=O)[C@H](CC(C)C)NC(=O)[C@H](CC(C)C)NC(=O)OCc1ccccc1 0.137
C=CC(=O)N1CCC[C@@H](n2nc(-c3ccc(Oc4ccccc4)cc3)c3c(N)ncnc32)C1 [ibrutinib] -0.028
CN(C)CC(=O)Nc1ccc2[nH]c(=O)c3ccccc3c2c1 -0.003
NCC(=O)Nc1ccc(-n2nc(C(F)(F)F)cc2-c2ccc3c(ccc4ccccc43)c2)cc1 -0.148
O=C(Nc1cccc(Nc2ncc(Br)c(NCCc3cnc[nH]3)n2)c1)N1CCCC1 0.034
Oc1cc(-c2nc(-c3ccccc3)[nH]c2-c2ccncc2)ccc1Cl -0.004
CN1CCc2c(c3ccccc3n2Cc2ccc(C(=O)NO)cc2)C1 [Tubastatin A] 0.275
COc1cc2nc(-c3cc(F)ccc3O)nc(N[C@@H]3CNC[C@H]3C(C)(C)O)c2cc1OC 0.268

Reference: the supplement of paper PMC10849652
